A selection: hits, their analogues and other compounds. The true share with any hit is near 3.5%.
MITF primary = MITF inhibitors, primary screen, biochemical, AlphaScreen, human. Microphthalmia-associated transcription factor (Homo sapiens), O75030. AlphaScreen MITF homodimerization, bead proximity signal. inhibition, % at 2.6 µM. 650,000 compounds, 0.91% hits; in the data active = inhibition above about 50%;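 note: 0% = vehicle wells with protein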
GPR151 ag = activators of human GPR151, primary screen, cell-based, PathHunter beta-arrestin, luminescence; G-protein coupled receptor 151 (Homo sapiens), Q8TDV0; PathHunter beta-arrestin GPR151 cells; activation, % at 11.2 µM; 650,000 compounds, 1% hits; AID 1508602, 2020; in the data active = activation above about 4.9%;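 note: 0% = median of compound wells and 100% = cells with positive control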
Target sequence (Q8TDV0 whole entry, looked up): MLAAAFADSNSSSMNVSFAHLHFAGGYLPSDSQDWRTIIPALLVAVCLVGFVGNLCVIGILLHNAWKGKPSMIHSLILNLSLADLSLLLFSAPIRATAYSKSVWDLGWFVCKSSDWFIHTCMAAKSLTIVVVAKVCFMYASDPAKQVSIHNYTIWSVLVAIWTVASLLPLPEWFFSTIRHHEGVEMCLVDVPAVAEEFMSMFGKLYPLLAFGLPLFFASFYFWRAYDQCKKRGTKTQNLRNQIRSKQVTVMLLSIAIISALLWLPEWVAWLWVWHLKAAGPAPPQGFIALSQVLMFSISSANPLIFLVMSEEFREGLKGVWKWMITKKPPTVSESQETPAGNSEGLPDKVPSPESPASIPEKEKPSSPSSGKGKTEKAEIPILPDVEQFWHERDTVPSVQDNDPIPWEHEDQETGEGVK
FBW7 activator = FBW7 E3 ligase activators, primary screen, biochemical, AlphaScreen, human; F-box/WD repeat-containing protein 7 (Homo sapiens), Q969H0; AlphaScreen FBW7–phospho-cyclin E peptide binding, activator screen; normalized activity (activation), % at 26.1 µM; 650,000 compounds, 0.13% hits; in the data active = normalized activity above about 1.9%;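 note: purified mutant Fbw7 with reduced substrate affinity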
TEAD-YAP block = TEAD-YAP interaction inhibition, primary screen, TEAD-YAP interaction inhibitor project, luminescence, HEK-TIYL cells. TEAD-Gal4/YAP UAS-luciferase luminescence. inhibition, % at 9.12 µM. 640,000 compounds, 1.4% hits. AID 1259422, 2018; in the data active = inhibition above about 32%;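 note: 0% = median of test compound wells and 100% = reference inhibitor wells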
Numbers without * were called inactive.

`Cc1ccc2nc(-c3cc(N)ccc3O)oc2c1` gave MITF primary 5.5, GPR151 ag -1.8, FBW7 activator -0.1 and TEAD-YAP block -21.8.
For O=C1CCCN1c1ccc(S(=O)(=O)Nc2ccc(F)c(Cl)c2)cc1 the results were MITF primary -2.1, GPR151 ag 1.2, FBW7 activator 0.0 and TEAD-YAP block 46.5*.
Screening CC(C)n1cnc2c(Nc3ccccc3)nc(-c3ccc(C(N)=O)cc3)nc21 returned MITF primary -1.2, GPR151 ag -0.5, FBW7 activator 0.1 and TEAD-YAP block 44.2*.
`CCOc1cccc(C(=O)Nc2ccc3ccccc3c2)c1` gave MITF primary 9.6, GPR151 ag -3.6, FBW7 activator 0.0 and TEAD-YAP block 58.1*.
CCCCCOC(=O)C1=C(C)NC2=C(C(=O)CCC2)C1c1ccc(OC(C)=O)cc1 (stereo not given) was read as MITF primary 1.8, GPR151 ag -0.1, FBW7 activator -0.2 and TEAD-YAP block -0.2.
Cc1ccc(NC(=O)CNCc2cccs2)c(Br)c1 was read as MITF primary 10.3, GPR151 ag 1.6, FBW7 activator 3.8* and TEAD-YAP block -30.7.
`COc1ccc(CC(=O)n2nc(N)c3cc4ccc(OC)cc4nc32)cc1` gave MITF primary 7.2, GPR151 ag 0.7, FBW7 activator -0.1 and TEAD-YAP block 41.2*.
`COc1cccc2c1OC1(CCN(C(=O)Nc3cccc(C)c3)CC1)OC2` gave MITF primary -2.5, GPR151 ag -0.2, FBW7 activator 0.1 and TEAD-YAP block -4.4.
For COc1ccccc1CC(=O)NC(C)C12CC3CC(CC(C3)C1)C2 (stereo not given) the results were MITF primary -5.1, GPR151 ag -1.8, FBW7 activator -0.1 and TEAD-YAP block -2.7.
COc1ccc(CCC(=O)Nc2ccc(-c3nc(C)no3)cc2)cc1 was read as MITF primary 13.2, GPR151 ag -1.2, FBW7 activator 0.2 and TEAD-YAP block 7.3.
For O=[N+]([O-])c1ccc(Cl)c(-n2cnnn2)c1 the results were MITF primary 7.9, GPR151 ag 0.9, FBW7 activator -0.1 and TEAD-YAP block 59.2*.
Cc1cc(Br)ccc1OCC(=O)NNC(=O)CCc1ccccc1 was read as MITF primary 5.6, GPR151 ag 0.1, FBW7 activator 0.5 and TEAD-YAP block 4.1.
For COC(=O)CN1C(c2cc(OC)c(OC)c(OC)c2)=Nc2ccc(C)cc2C1c1ccccc1 (stereo not given) the results were MITF primary 12.4, GPR151 ag -1.1, FBW7 activator 0.0 and TEAD-YAP block -11.2.
`COc1ccc2ccccc2c1CN1CCC2(CC1)CC2C(=O)N1CCCN(C)CC1` (stereo not given) gave MITF primary -3.2, GPR151 ag -0.7, FBW7 activator 0.4 and TEAD-YAP block 8.2.
Screening CCC(=O)N1c2ccccc2NC2=C(C(=O)CC(C)(C)C2)C1c1cccc(F)c1 (stereo not given) returned MITF primary -0.3, GPR151 ag -0.3, FBW7 activator 0.3 and TEAD-YAP block -7.2.
`COC(=O)C(C)N1C(=O)S/C(=C/c2cc(Cl)cc(OC)c2O)C1=O` (stereo not given) gave MITF primary -9.1, GPR151 ag -1.0, FBW7 activator 0.1 and TEAD-YAP block -3.7.
CCOc1ccc(C(Nc2cc(C)ccn2)c2ccc3ccc(C)nc3c2O)cc1OCC (stereo not given) was read as MITF primary 14.6, GPR151 ag -0.3, FBW7 activator -0.1 and TEAD-YAP block 16.9.
For COC(=O)C1=CN(C)C=C(C(=O)OC)C1c1cccc(OCc2ccccc2)c1 the results were MITF primary -21.0, GPR151 ag -0.3, FBW7 activator 1.6 and TEAD-YAP block -16.0.
For C=CCOC(=O)c1[nH]c2c(c1C)C(=O)CC(c1ccco1)C2 (stereo not given) the results were MITF primary 12.4, GPR151 ag 0.2, FBW7 activator -0.3 and TEAD-YAP block 50.8*.
CCOc1ccc(C(=O)O/N=C(\N)c2ccccn2)cc1 was read as MITF primary 2.6, GPR151 ag -7.4, FBW7 activator 0.0 and TEAD-YAP block 91.5*.
For COc1cc(C(=O)OCC(C)=O)ccc1OCc1c(C)noc1C the results were MITF primary 9.2, GPR151 ag -1.5, FBW7 activator -0.1 and TEAD-YAP block 48.3*.
Screening O=C(NC1CC1)c1cc(NCc2cccnc2)nc2ccccc12 returned MITF primary 2.3, GPR151 ag -1.3, FBW7 activator 0.2 and TEAD-YAP block -4.1.
Screening CCOc1ccc2nc(NC(=O)C(C)(C)C)sc2c1 returned MITF primary 8.0, GPR151 ag -0.3, FBW7 activator 0.0 and TEAD-YAP block 63.1*.
Screening O=C(N/N=C/c1cc2c([nH]1)CCCC2)c1n[nH]c2c1CCC2 returned MITF primary 20.9, GPR151 ag -1.3, FBW7 activator -0.1 and TEAD-YAP block 33.0*.
Fc1ccc(-c2cnc3ccc(NCc4cccs4)nn23)cc1 was read as MITF primary -16.1, GPR151 ag 0.0, FBW7 activator 0.1 and TEAD-YAP block -4.4.
COc1ccc(-c2cccc(C(=O)NCc3nc4ccccc4[nH]3)c2)cc1 was read as MITF primary 6.9, GPR151 ag 0.1, FBW7 activator 0.0 and TEAD-YAP block -12.1.
`O=C1NC(c2cccc(Br)c2)Nc2ccccc21` (stereo not given) gave MITF primary -10.4, GPR151 ag 1.4, FBW7 activator 0.2 and TEAD-YAP block 49.1*.
`CCCCSc1nnc(-c2ccc3c(c2)OCO3)n1C` gave MITF primary 13.1, GPR151 ag 0.4, FBW7 activator 2.1* and TEAD-YAP block -70.9.
For O=C(CSCC(=O)Nc1ccccc1)N/N=C/c1c(O)ccc2ccccc12 the results were MITF primary -51.4, GPR151 ag -1.5, FBW7 activator -0.1 and TEAD-YAP block 73.9*.
For COc1ccc(-c2ccc(C)c(NC(=O)Cc3ccc(OC)c(OC)c3)c2)nn1 the results were MITF primary 9.8, GPR151 ag 0.1, FBW7 activator 1.2 and TEAD-YAP block 63.9*.
Screening CCS(=O)(=O)N1CCN(C2CCCC2)CC1 returned MITF primary 33.7, GPR151 ag 2.5, FBW7 activator -0.1 and TEAD-YAP block -2.6.
`NC(=O)c1cc2ccc(O)cc2oc1=Nc1ccc(-c2ccccc2)cc1` gave MITF primary 13.4, GPR151 ag 0.8, FBW7 activator 1.4 and TEAD-YAP block -8.9.
Screening C=CCC1S/C(=N\N=C\c2ccc(N(C)C)cc2)NC1=O (stereo not given) returned MITF primary 3.2, GPR151 ag -0.7, FBW7 activator -0.1 and TEAD-YAP block 4.2.

Screening results as filed in PubChem.
